Screen size: about 48,000 compounds; about 13,000 (27%) showed an effect of 50% or more. The list shows a part of the results.
The molecules below were run on Wolbachia pipientis (assay: Anti-Wolbachia Cell-Based Screen). Settings: 5 µM.
Assay type: functional
Parameters: scale not given: in the data most compounds retested in dose-response had high values

SMILES	Percent Effect [%]
COCCN(C/C=C/c1ccccc1)Cc1nccs1	-13.78
CN(Cc1cccnc1)C1CC2(CCN(C(=O)c3cnccn3)CC2)C1	-5.762
COCCc1noc(-c2ccc(N[C@H]3CCCCNC3=O)nc2)n1	-20.61
CN(C)S(=O)(=O)N1CCCC1C(=O)N1CCSCC1 (stereo unspecified)	-27.44
Cc1cc(C(=O)N2CCN(c3nc4c(F)cccc4s3)CC2)no1	123.7
Cc1nc2ccccc2n1Cc1cc(C(=O)N(C)C2CCOC2)n[nH]1 (stereo unspecified)	98.82
COCC(=O)N[C@H](C)c1onc(-c2ccc(Cl)cc2)c1C(=O)O	-3.63
CCN1CCCCC1C(=O)N1CCC(OCCOC)CC1 (stereo unspecified)	73.16
CNC(=O)c1cccc(CNC(C)c2ccc(F)cc2N(C)C)c1 (stereo unspecified)	2.761
O=C(c1cccnc1)N1CCC(Oc2cccc(C(F)(F)F)c2)CC1	6.335
CC(C)CN1CCN(C(=O)c2cccnc2-n2cncn2)CC1	-9.606
c1cc2c(cc1C1CCCN1Cc1nnnn1C1CC1)OCCO2 (stereo unspecified)	-7.859
Cc1nc(CN2CCC23CCN(C(=O)c2ccco2)CC3)cs1	98.46
NC(=O)CC1CCN(C(=O)c2cccn2Cc2cccs2)CC1	101.5
CCSCc1ccc(C(=O)N2CCCN(CC)CC2)cc1	93.96
CN(C)C(=O)c1cccc(CCNS(C)(=O)=O)c1	-0.05313
O=C(C1=CCCC1)N1CCC[C@]2(C[C@@H](Oc3ncccc3F)CO2)C1.O=C(O)C(F)(F)F	-5.101
Cc1nn(CCO)cc1CN1CCC(N2CCC(O)CC2)CC1	-2.078
Cc1nn(C)c(C)c1C1CCCN1CCOc1cccc(C#N)c1 (stereo unspecified)	-3.583
Cc1ccc(CCN[C@@H]2c3ccccc3C3(CCNCC3)[C@H]2O)s1	-1.865
CN(CCCc1nccn1C)C(=O)C1CCN(C(=O)C2CC2)CC1	15.41
CN(C)c1ncc(I)c(C2CCCN2C)n1.Cl (stereo unspecified)	88.04
CC(C)N(C(=O)c1ccccc1-c1nc2c([nH]1)CCNC2)C(C)C	16.68
N#Cc1cc(NC(=O)c2cc[nH]n2)ccc1N1CCC(O)CC1	-7.892
CN1C(=O)c2ccc(NC(=O)CSc3ccc4c(c3)CCC4)cc2C1=O	8.962
Cc1nn(C)cc1-c1cc(C(F)F)n2nc(CCC(=O)O)nc2n1	110.6

SMILES	Percent Effect [%]
O=C(NCCCc1nnc2ccccn12)c1ccccc1C1CCNC1 (stereo unspecified)	3.583
CCS(=O)(=O)CCN(CC1CCCO1)C1CCCC1 (stereo unspecified)	-6.431
COc1cc(OC)c(CNC(=O)NCC(=O)N2CCCC2)c(OC)c1	0.1885
CC(C(=O)N1CCn2cncc2C1)N1CCCC1 (stereo unspecified)	4.282
CNc1oc(-c2ccc(OC)c(S(=O)(=O)N3CCCCC3)c2)nc1C#N	-6.371
CCc1ncc2c(n1)CN(Cc1nnc(C)o1)CC2	12.23
NC(=O)C(Cc1ccccc1)NS(=O)(=O)Cc1ccccc1F (stereo unspecified)	-4.164
Cc1nccn1-c1cc(CNC(=O)C(C)(C)C)ccn1	9.207
Cc1oc(-c2ccc(F)cc2F)nc1CN1C[C@@H](C)O[C@@H](C)C1	30.19
CSc1ccsc1C(=O)NS(=O)(=O)c1cccc(C#N)c1	-50.61
CC(=O)c1ccccc1-c1cc(C(=O)O)cc(S(=O)(=O)NC(C)C)c1	0.5422
CSCC(=O)N1CCC(Oc2cccc(C)c2)CC1	1.414
CC(C(=O)NCc1ccc(F)cc1)N(C)CCN1CCOCC1 (stereo unspecified)	8.931
CCn1cc2c(n1)C(COC)CN(C(=O)COc1ccccc1)C2 (stereo unspecified)	-10.51
COc1cc(CNCc2c(C(C)C)nn(C)c2N(C)C)ccn1	-8.861
CC(=O)N1CCCc2cc(Nc3nccn(C)c3=O)ccc21	8.205
O=C(O)C(F)(F)F.c1ccc(CN2Cc3nccn3CC(Cn3cncn3)C2)nc1 (stereo unspecified)	98.39
CC(C)C(=O)N1Cc2ccccc2CC2(CCCN2C)C1 (stereo unspecified)	90.17
Cc1occc1CN(C)C(=O)Nc1ccc(=O)n(C)c1	5.737
CCN1CCC(CC(=O)NCC(O)c2ccc3ccccc3c2)CC1 (stereo unspecified)	-0.749
CN1CCOC[C@H]1c1nc(-c2cccnc2)c[nH]1	-3.029
CN1CC(=O)N(c2cnn(C)c2)CC12CCN(Cc1ccccc1)C2.O=C(O)C(F)(F)F.O=C(O)C(F)(F)F (stereo unspecified)	-7.753
CC(SCC(=O)NCCC#N)c1ccc(Cl)cc1 (stereo unspecified)	5.18
CN(CC1CCCN(S(C)(=O)=O)C1)c1cnn(C)c1 (stereo unspecified)	7.496
CCc1nc(N)nc(N(C)Cc2nncn2CCOC)c1C	-4.118

From ChEMBL document CHEMBL3988442, “University of Dundee, Small-Polar-MMV Screening Library” (2021)
